# Reference: PubChem BioAssay (NCATS)
# Records with an inconclusive call do not appear. Calls of active or inactive are those of the source. Calls come from the whole dose curve.
# Assay: VSVG counterscreen qHTS to identify inhibitors of SARS-CoV-2 cell entry (AID 1645847); note: nearly all actives have a fitted effect of over 65% in size
# Details: VSV-G pseudotyped particle entry, luciferase; series mostly up to 57.2 µM
# How it was run: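 Luminescence read after 48 h infection at 37 C with VSV-G-pseudotyped MLV particles, following 1 h compound exposure of Expi293F cells stably expressing human ACE2; scaled between bald particle and VSV-G particle wells.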
# Potency is the fitted concentration of half-maximal effect.
row,Compound,Potency
1,CCc1cc(C(N)=O)ccc1-n1nc(C(C)C)c2c(-n3cnc(-c4cnn(C)c4)c3)ccnc21,3040 nM (active)
2,COc1ccc(S(=O)(=O)N2CCc3cccc(-c4ccncc4)c32)cc1,1520 nM (active)
3,Cc1nnc(C[C@@H]2C=C(c3ccc(Cl)cc3)c3ccccc3-n3c(C)nnc32)o1,9610 nM (active)
4,Cn1cc(C2=C(c3cn(C)c4cc([N+](=O)[O-])ccc34)C(=O)NC2=O)c2ccccc21,1080 nM (active)
5,COc1cc(F)ccc1-c1ncnc(Nc2cccc(CS(C)(=N)=O)c2)n1 (centres undefined),4290 nM (active)
6,O=C1NC(=O)[C@@H](c2c[nH]c3ccccc23)[C@H]1c1cn2c3c(cccc13)CCC2,1520 nM (active)
7,CN(C)CCCOc1ccc(-c2ccc3ncc4c(c3c2)n(C2CCOCC2)c(=O)n4C)cn1,2350 nM (active)
8,COc1cccc2c1C(=O)c1c(O)c3c(c(O)c1C2=O)C[C@@](O)(/C(CO)=N/NC(=O)CCCCCN1C(=O)C=CC1=O)C[C@@H]3O[C@H]1C[C@H](N)[C@H](O)[C@H](C)O1,341 nM (active)
9,C=CC(=O)N1CC[C@@H](Oc2nc(Nc3ccc(N4CCC(N5CCN(C)CC5)CC4)cc3)c(C(N)=O)nc2CC)C1,5270 nM (active)
